Experimental data taken from PubChem BioAssay (NCATS).
Inconclusive results are not listed. A number with no mark means an inactive call. Calls come from the whole dose curve; as a rule, active = well fitted cell-killing curve with a large enough effect; inconclusive = small, poorly fitted or top-dose-only effect, or effect the other way; inactive = flat fitted curve, though single readings scatter.

These compounds were tested on C33A (assay: Primary qHTS to identify gynecologic anti-cancer compounds using libraries of approved drugs and bioactive compounds (AID 1345084; note: nearly all actives have a fitted effect of over 55% in size)). Conditions: Gynecologic cancer cell panel viability, ATPlite luminescence, 48 h; series mostly up to 57.5 µM; activity change, negative = cytotoxicity: at the top concentration.
How it was run: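 ATP-based viability (ATPlite), 1,000 cells/well, 16 h pre-incubation, 48 h compound at 37 C, 5% CO2, 15 min RT before read.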
% is set by controls: 0 for no effect and ±100 for the full control effect.

| SMILES | activity change, negative = cytotoxicity |
| --- | --- |
| N#Cc1cccc(C(=O)Nc2cc(-c3ccccc3)nn2-c2ccccc2)c1 | 9.28% |
| O=C(Nc1ccc(C(F)(F)F)cn1)N1CCN(c2ncccc2C(F)(F)F)CC1 | 1.42% |
| O=C(Nc1ccccc1C(=O)NC1CCCCNC1=O)c1cc2ccccc2s1 (centres undefined) | 3.64% |
| CCCCCCOC(=O)/N=C(\N)c1ccc(NCc2nc3cc(C(=O)N(CCC(=O)OCC)c4ccccn4)ccc3n2C)cc1 | 8.92% |
| CC[C@H]1CN(c2nc(N)c(C(N)=O)nc2Cl)CCN1C1CCN(Cc2ccc(Cl)cc2)CC1 | 7.13% |
| CC(C)=CCc1cc2c(cc1O)OC[C@H]1c3ccc(O)cc3O[C@@H]21 | -0.41% [at 38.5 µM] |
| Cc1c(C(=O)NCc2cccnc2)nn(-c2ccc(Cl)cc2Cl)c1-c1ccc(Cl)cc1 | 18.2% |
| C=C1C(OC2OC(CO)C(O)C(O)C2O)CC2C(C)(C)C(O)CCC2(C)C1CC/C(C)=C\COC(=O)CC(=O)O (centres undefined) | -3.23% [at 25.3 µM] |
| C=CC1(C)CC(O)C(C(=C)C(=O)OC)C(O)C1C(=C)CO (centres undefined) | -4.01% |
| Cn1cc(-c2ccc(F)c(C(F)(F)F)c2)nc1C1CCN(c2ncnc3[nH]ncc23)CC1 | -2.9% [at 25.3 µM] |
| Cc1ccccc1CN1CCn2c1nc1c(c2=O)CN(Cc2ccccc2)CC1 | 13.3% |
| Cc1cc(-c2ncc(-c3cccnc3)cc2/C=C/c2ccccc2)cnc1-c1cccnc1 | 4.71% |
| Cc1cnn(-c2ccccc2)c1NC(=O)COCc1ccccc1 | -16.1% |
| OC(CC1c2ccccc2-c2cncn21)C1CCCCC1 (centres undefined) | 0.481% |
| Nc1nc2c(s1)CCN(Cc1ccc(Cl)cc1)CC2 | -2.36% |
| COc1ccc(CCN(C)CCCOc2nsc(-c3ccccc3)n2)cc1OC | -12.6% |
| COc1cc(O)cc(OC2OC(CO)C(O)C(O)C2O)c1 (centres undefined) | 5.04% |
| Cc1cc(C)cc(-c2cnc3cc(Cl)c(-c4cccc(O)c4)cc3c2OCCCN)c1 | -5.36% |
| N[C@@H]1c2cccnc2[C@H](OC(=O)N2CCC(n3c(=O)[nH]c4ncccc43)CC2)CC[C@H]1c1cccc(F)c1F | 0.479% |
| CNCc1cc(-c2ccccc2F)n(S(=O)(=O)c2cccnc2)c1 | 3.03% |

| SMILES | activity change, negative = cytotoxicity |
| --- | --- |
| COc1c2c(c(C)c3c1C(=O)OC3)O[C@@]1(C)C[C@@H](OC(C)=O)[C@]34O[C@](OC)(CC[C@]3(C)[C@H]1C2)OC4(C)C | -3.33% [at 25.3 µM] |
| O=C(N[C@H](Cc1cscn1)C(=O)N[C@@H](CC1CCCCC1)[C@@H](O)[C@@H](O)C1CC1)c1nc2ccccc2[nH]1 | 25.3% |
| O=C(COc1ccc2ccccc2c1Br)Nc1cccnc1 | -3.87% |
| C=C(CCC1C(C)(O)CCC2C(C)(C)C(O)CCC12C)C(O)CO (centres undefined) | -11.7% [at 38.5 µM] |
| C=CCC1=C[C@]2(OC)[C@H](C)[C@@H](c3ccc4c(c3)OCO4)O[C@]2(OC)CC1=O | -0.0123% [at 38.5 µM] |
| C[C@H]1CC[C@@]2(OC1)O[C@H]1CC3[C@@H]4CC[C@@H]5C[C@@H](O[C@@H]6O[C@H](CO)[C@@H](O[C@@H]7O[C@H](CO[C@@H]8OC[C@@H](O)[C@H](O)[C@H]8O)[C@@H](O[C@@H]8O[C@H](CO)[C@H](O)[C@H](O)[C@H]8O)[C@H](O)[C@H]7O)[C@H](O)[C@H]6O)CC[C@]5(C)C4CC[C@]3(C)[C@H]1[C@@H]2C (some centres undefined) | -0.589% [at 11.6 µM] |
| C[C@@H](NC(=O)C(=O)c1c[nH]c2ccc([N+](=O)[O-])cc12)c1ccccc1 | 5.22% |
| Cc1[nH]c2ccccc2c1CCNC(=O)c1cccs1 | 1.47% |
| C#CCCCn1cc(-c2cccc3c2N[C@H](C)CC(=O)N3)cn1 | -13.6% |
| O=C(NC1CCC1)c1ccc(C#Cc2cccc(F)c2)nc1 | 16.1% |
| O=C(O)c1cccc(-c2ccc(-c3cn(C(=O)N4CCCCC4Cc4ccccc4)nn3)cc2)c1 (centres undefined) | 16% |
| COC1C(OC(=O)/C=C/C=C/C=C/C=C/C(=O)O)CCC2(CO2)C1C1(C)OC1CC=C(C)C (centres undefined) | 1.48% [at 25.3 µM] |
| Cc1cc2c(cc1N1C(=O)c3cccc4c(CCCO)ccc(c34)C1=O)n(C)c(=O)n2C | -3.52% [at 25.3 µM] |
| O=C(NCC(=O)N1CCCC1)Nc1ccc2cnccc2c1 | -4.07% |
| CC(C)(C)c1ccc(C(=O)Nc2cn3cc(-n4ccnc4)ccc3n2)cc1 | -1.74% |
| O=S1(=O)CCN(Cc2cc(NCC3CCOCC3)c3[nH]c(-c4ccccc4)cc3c2)CC1 | -0.921% |
| NS(=O)(=O)c1ccc(N2N=C(c3ccccc3)CC2c2ccccc2)cc1 (centres undefined) | -2.01% |
| CCc1ccccc1OC[C@@H](O)CN[C@H]1CCCc2ccccc21 | -11.7% |
| C=C1/C(=C/C=C2\CCC[C@]3(C)[C@@H]([C@H](C)/C=C/[C@H](O)C4CC4)CC[C@@H]23)C[C@@H](O)C[C@@H]1O | -1.01% |
